Among the test systems are NCI-H23 lung; NCI-H226 lung; NCI-H322M lung; HOP-62 NSCLC; NCI-H460 lung; HOP-92 NSCLC; NCI-H522 lung; A549/ATCC NSCLC; 786-0 renal; COLO 205 colon; DU-145 prostate; K-562 leukemia; MALME-3M melanoma; MDA-MB-231 breast; RXF 393 renal; SF-268 CNS; SF-295 CNS; SF-539 CNS; UACC-257 melanoma; M14 melanoma.
Assay in all cases: NCI-60 one-dose screen, 48 h (100 = growth as untreated, 0 = no growth, -100 = all killed)
What all share (settings): 10 µM

Compounds without any hit were thinned out: in the full panel of roughly 83,000, 20% have a hit.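 In brief: 96-well plates, 48 h treatment, single concentration, percent growth endpoint.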 A number with no mark means an inactive call. Activity calls are given as the source filed them. The calls were made as follows: active = growth percent below 10; inactive = the rest.

Consider `O=C(c1ccc(Cl)cc1)C1[C@H](c2ccccc2Br)[C@@H](c2ccccc2)NC12C(=O)Nc1ccccc12` (stereo partly drawn), for which the growth in the assay with NCI-H23 lung is 6.15% (active); in the assay with NCI-H226 lung it was 21.9%; in the assay with NCI-H322M lung it was 42.1%; in the assay on HOP-62 NSCLC, 43.6%; in the assay with NCI-H460 lung, 0.679% (active); in the assay on HOP-92 NSCLC it was 14%. Further, the growth with NCI-H522 lung was -3.71% (active); in the assay on A549/ATCC NSCLC, 20.4%; in the assay with 786-0 renal, 16.3%; with COLO 205 colon it was -42.4% (active); in the assay on DU-145 prostate, 17.6%; with K-562 leukemia, 3.71% (active). Moreover, the growth in the assay with MALME-3M melanoma is 39.6%; in the assay with MDA-MB-231 breast, 8.15% (active); in the assay on RXF 393 renal it was -12.6% (active); in the assay on SF-268 CNS it was 27.9%; in the assay on SF-295 CNS it was 12.9%; in the assay on SF-539 CNS it was 13.5%. The figures for the growth with UACC-257 melanoma and in the assay on M14 melanoma were 33.8% and 17.1%, respectively.

`C=C1CCC2C3(C)COC(c4ccccc4F)OC3CCC2(C)C1C/C=C1/C(=O)OCC1O` (stereo not drawn): the growth was -38.8% (active) in the assay on NCI-H23 lung; -25.6% (active) with NCI-H226 lung; 14.5% with NCI-H322M lung; -41.7% (active) in the assay on HOP-62 NSCLC; -14.6% (active) with NCI-H460 lung; -37.5% (active) in the assay with HOP-92 NSCLC. For the same compound, the growth with NCI-H522 lung is -72.5% (active); in the assay on A549/ATCC NSCLC it was -5.16% (active); in the assay on 786-0 renal, -86.8% (active); in the assay with COLO 205 colon, -56.3% (active); in the assay with DU-145 prostate, -27.8% (active); in the assay with K-562 leukemia, 12.3%. Moreover, the growth in the assay with MALME-3M melanoma was -76.8% (active); in the assay with MDA-MB-231 breast it was -54% (active); in the assay on RXF 393 renal it was -68.5% (active); with SF-268 CNS, 58%; with SF-295 CNS, -36.1% (active); in the assay with SF-539 CNS, -87.5% (active). The growth in the assay on UACC-257 melanoma was -77.6% (active); in the assay with M14 melanoma, -54.1% (active).

Turning to `COC(=O)C(Cc1ccc(O)c(O)c1)NC(=O)C(CSC/C=C(\C)CCCC(C)CCCC(C)CCCC(C)C)NC(C)=O` (stereo not drawn), the growth is 31.1% in the assay with NCI-H23 lung; 30.3% in the assay on NCI-H226 lung; 67.1% in the assay with NCI-H322M lung; 26.5% in the assay on HOP-62 NSCLC; 18.9% in the assay on NCI-H460 lung; 18.5% in the assay with HOP-92 NSCLC. Also, the growth was -85.6% (active) in the assay on NCI-H522 lung; 18.9% with A549/ATCC NSCLC; 51.4% in the assay with 786-0 renal; 3.84% (active) in the assay with COLO 205 colon; 75.5% with DU-145 prostate; 5.33% (active) with K-562 leukemia. For the same compound, the growth was 87.4% in the assay with MALME-3M melanoma; 38.1% with MDA-MB-231 breast; 48.3% in the assay on RXF 393 renal; 27.6% with SF-268 CNS; 1.8% (active) with SF-295 CNS; -34.7% (active) in the assay with SF-539 CNS. The growth in the assay with UACC-257 melanoma was 56.4%; with M14 melanoma it was 13.9%.

On to `Nc1nnc(-c2c[nH]c3ncccc23)c(-c2c[nH]c3ccc(Br)cc23)n1`, for which the growth in the assay with NCI-H23 lung is 57.1%; with NCI-H226 lung it was 63.6%; with NCI-H322M lung it was 60.5%; in the assay with HOP-62 NSCLC it was 49.4%; with NCI-H460 lung, 27.2%; with HOP-92 NSCLC it was 54.8%. Besides, the growth in the assay with NCI-H522 lung was 47.9%; in the assay on A549/ATCC NSCLC, 58.9%; in the assay on 786-0 renal, 40%; in the assay with COLO 205 colon it was 66.9%; with DU-145 prostate, 62.4%; with K-562 leukemia, 32.9%. Moreover, the growth is 46.8% with MALME-3M melanoma; 41.6% in the assay with MDA-MB-231 breast; 45.4% with RXF 393 renal; 51.8% in the assay with SF-268 CNS; 41.9% with SF-295 CNS; 37.2% with SF-539 CNS. In addition, in the assay with UACC-257 melanoma, the growth is 82.1%.

On to `Cc1cc(C)cc(Oc2cccc(-c3c(C)nnn3C3CCN(CCN(C)C)CC3)n2)c1`, for which the growth is 34.5% in the assay on NCI-H23 lung; 5.11% (active) in the assay with NCI-H226 lung; 40% with NCI-H322M lung; 42.5% in the assay on HOP-62 NSCLC; 51.1% in the assay with NCI-H460 lung; -9.61% (active) with HOP-92 NSCLC. Further, the growth was -15.7% (active) in the assay with NCI-H522 lung; 30.3% in the assay on A549/ATCC NSCLC; 22.3% in the assay with 786-0 renal; -74% (active) in the assay on COLO 205 colon; 55.8% in the assay with DU-145 prostate; 13.6% with K-562 leukemia. Moreover, the growth in the assay on MALME-3M melanoma was -40.5% (active); with MDA-MB-231 breast, 36.9%; with RXF 393 renal, -6.82% (active); in the assay on SF-268 CNS, 52.2%; in the assay on SF-295 CNS, 32.9%; in the assay on SF-539 CNS it was 34.2%. The growth in the assay with UACC-257 melanoma is -31.7% (active); in the assay with M14 melanoma, 7.14% (active).

`O=C(Nc1cc(Cl)cc(Cl)c1)Nc1cc(Cl)cc(Cl)c1`: the growth in the assay with NCI-H23 lung was -21.1% (active); with NCI-H226 lung, -37.8% (active); in the assay on NCI-H322M lung, -5.15% (active); in the assay on HOP-62 NSCLC, -30.3% (active); with NCI-H460 lung, -16.2% (active); with HOP-92 NSCLC, -33.8% (active). The growth in the assay on NCI-H522 lung is -36.1% (active); in the assay with A549/ATCC NSCLC, 1.01% (active); in the assay with 786-0 renal it was -1.4% (active); in the assay on COLO 205 colon, -98.9% (active); with DU-145 prostate, 15.2%; in the assay on K-562 leukemia it was -25.5% (active). Moreover, the growth is -40.5% (active) in the assay with MALME-3M melanoma; -65.6% (active) with MDA-MB-231 breast; -15.1% (active) with RXF 393 renal; 9.6% (active) in the assay with SF-268 CNS; -47.9% (active) in the assay on SF-295 CNS; -46.2% (active) with SF-539 CNS. In addition, the growth in the assay with UACC-257 melanoma was -29.7% (active).

As for `O=c1cc(-c2ccccc2)oc2cc(OCCCCNCc3ccccc3)cc(O)c12`, the growth in the assay on NCI-H23 lung is -73.7% (active); with NCI-H226 lung, 59.6%; with NCI-H322M lung, 57.5%; with HOP-62 NSCLC, 61%; with NCI-H460 lung, -73.9% (active); in the assay on HOP-92 NSCLC, 31.8%. In addition, the growth is 34.2% with NCI-H522 lung; 49.3% in the assay with A549/ATCC NSCLC; -68.2% (active) in the assay with 786-0 renal; -91.8% (active) with COLO 205 colon; 27.6% in the assay with DU-145 prostate; -17.6% (active) in the assay with K-562 leukemia. Also, the growth in the assay with MALME-3M melanoma was -92.6% (active); in the assay on MDA-MB-231 breast, -12.4% (active); in the assay on RXF 393 renal it was -79.8% (active); in the assay with SF-268 CNS, 43.6%; in the assay with SF-295 CNS, -93.5% (active); in the assay on SF-539 CNS, -96.2% (active). In addition, the growth was -35.6% (active) in the assay on UACC-257 melanoma and -75.9% (active) with M14 melanoma.

On to `Clc1ccc(/C=N/Nc2ncnc3sc4c(c23)CCN(Cc2ccccc2)C4)cc1`, for which the growth in the assay with NCI-H23 lung is 13.9%; in the assay with NCI-H226 lung, -54.2% (active); in the assay on NCI-H322M lung it was 22.3%; in the assay on HOP-62 NSCLC it was -33.5% (active); with NCI-H460 lung, -75.6% (active); with HOP-92 NSCLC, -59.6% (active). Further, the growth with NCI-H522 lung was 1.08% (active); in the assay on A549/ATCC NSCLC it was -53.2% (active); in the assay on 786-0 renal, -84.8% (active); in the assay on COLO 205 colon, -86.1% (active); with DU-145 prostate, 3.38% (active); in the assay on K-562 leukemia, 1.43% (active). The growth is -66.9% (active) in the assay with MALME-3M melanoma; -65.8% (active) with MDA-MB-231 breast; 31.5% in the assay with RXF 393 renal; -31.2% (active) in the assay on SF-268 CNS; -81.6% (active) in the assay on SF-295 CNS; -87.1% (active) in the assay on SF-539 CNS. For the same compound, the growth in the assay on UACC-257 melanoma was -15.5% (active); with M14 melanoma it was -63.2% (active).

The values are drawn from PubChem BioAssay (NCI).
